# From PubChem BioAssay (NCATS)
# Records with an inconclusive call do not appear. Values without a mark were called inactive. Active and inactive are the calls of the source. Calls come from the whole dose curve; as a rule, active = well fitted inhibition curve with a large enough effect; inconclusive = small, poorly fitted or top-dose-only effect; inactive = flat fitted curve, though single readings scatter.
# System: CP211
# Assay: qHTS profiling for inhibitors of Plasmodium falciparum proliferation (AID 504749); note: nearly all actives have a fitted effect of over 60% in size;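 for activity, negative = inhibition: 0% = DMSO vehicle and full inhibition = artemisinin control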
# Settings: P. falciparum in erythrocytes, SYBR Green DNA, 72 h; series mostly up to 28.7 µM; activity, negative = inhibition: at the top concentration
# Summary of the method: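 Quantitative HTS: compounds pinned into medium, infected erythrocytes added (0.3% parasitemia, 2.5% hematocrit), 72 h culture at 37 C under 5% CO2. Saponin/Triton lysis with SYBR Green I, overnight RT, then fluorescence read.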
# Potency is the fitted concentration of half-maximal effect.
SMILES,"activity, negative = inhibition",Potency
CC/C=C\C/C=C\C/C=C\C/C=C\C/C=C\C/C=C\CCC(=O)O,1.04%,
O=C(O)/C=C/c1ccccc1,5.67%,
CC(=O)Oc1cccc(C(=O)O)c1OC(C)=O,-15.4%,
CC(CNC(=O)c1cccnc1)NC(=O)c1cccnc1 (stereo not given),-1.52%,
CN=C1C=CC(=C(c2ccc(N(C)C)cc2)c2ccc(N(C)C)cc2)C=C1,,757 nM (active)
CC/C(=C(/CC)c1ccc(OP(=O)(O)O)cc1)c1ccc(OP(=O)(O)O)cc1,0.184%,
ClC(Cl)Cl,-2.61%,
CCCCCCCCCCCCCCCCCC[N+](C)(C)CCC[Si](OC)(OC)OC,-0.811%,
Oc1cc(O)cc(O)c1,6.7%,
CC(=O)Nc1c(I)c(C(=O)O)c(I)c(N(C)C(C)=O)c1I,-18%,
CC(C)CCC[C@@H](C)[C@H]1CC[C@H]2[C@@H]3CC=C4C[C@@H](O)CC[C@]4(C)[C@H]3CC[C@]12C,12.1%,
CCCCCCCCCCCCOCCCN,-0.233%,
CC(C)(C)c1ccc2c(S(=O)(=O)O)c(C(C)(C)C)ccc2c1,9.04%,
CCSc1ccc2c(c1)N(CCCN1CCN(C)CC1)c1ccccc1S2,-2.64% [at 12.8 µM],
c1ccc(-n2cnnn2)cc1,-1.39%,
CN1CCC(OC(=O)C(Oc2ccc(Cl)cc2)Oc2ccc(Cl)cc2)CC1,5.17%,
CC(C)Cc1ccc([C@@H](C)C(=O)NS(C)(=O)=O)cc1,4.42%,
CCCc1ccc(C(=O)O)cc1,-1.96%,
CNC(=O)c1c(I)c(C(=O)NCC(=O)Nc2c(I)c(C(=O)O)c(I)c(C(=O)NCCO)c2I)c(I)c(N(C)C(C)=O)c1I,0.0636%,
CC1CC(O)CC(C)(C)C1 (stereo not given),5.03%,
